LASV entry inh – blocks Lassa virus binding to or entry into cells; Lassa virus pseudotype entry inhibition, cell reporter; Potency, µM (doses to about 37.9 µM), inactives show top-dose activity change, negative = inhibition, hits mostly inhibitors; 300,000 compounds, 1.2% hits; AID 540256; calls by dose curve; tested in HEK293 cells; also: potency is read from the fitted curve at half-maximal effect; % is scaled to controls: 0 for no effect and ±100 for the full control effect; nearly all actives have a fitted effect of over 50% in size
CHX counter – affects cycloheximide protein synthesis inhibition readout, counter-screen; cell reporter, cycloheximide protein synthesis inhibition counterscreen; max response, %; 300,000 compounds, 12% hits; AID 2314; in the data active = max response mostly above about 13%, no sharp cut-off; inactive = mostly below about 14%; also: read at 38.3 µM for the half of the compounds with a filed dose; 0% is about no effect
AMA1-RON2 inh – disrupts binding of P. falciparum AMA1 to RON2; 360,000 compounds, 0.2% hits; Potency, µM (titrated, usually from 58.2 µM), inactives show at the highest dose activity change, negative = inhibition, hits mostly inhibitors; AID 720542; AlphaScreen AMA1-biotinylated RON2 peptide binding; active = well fitted inhibition curve with a large enough effect; inconclusive = small, poorly fitted or top-dose-only effect; inactive = no such curve, though single readings can be large or run the other way;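 also: potency is read from the fitted curve at half-maximal effect; 0% = vehicle wells and -100% = peptide control; nearly all actives have a fitted effect of over 45% in size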
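AMA1 (3D7) with his tag at 25 nM final met compounds first, then biotinylated RON2 peptide at 25 nM; detection used donor plus acceptor beads, 10 µg/mL apiece, read by AlphaScreen after 30 min at room temperature.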
Shiga toxin inh – blocks Shiga toxin action in Vero cells; Vero cells, Shiga toxin protein synthesis inhibition reporter; inhibition, % at 38.7 µM; 290,000 compounds, 9.2% hits; AID 2315; in the data active = inhibition mostly above about 28%, no sharp cut-off; inactive = mostly below about 43%; also: 0% is about no effect
Marburg entry inh – blocks Marburg virus binding to or entry into cells; Marburg virus pseudotyped entry inhibition, cell reporter; AID 540276; 300,000 compounds, 1.8% hits; Potency, µM (top dose mostly 37.8 µM), for inactives: top-dose activity change, negative = inhibition, actives largely listed as inhibitors; calls by dose curve; tested in HEK293 cells; also: potency is read from the fitted curve at half-maximal effect; % is scaled to controls: 0 for no effect and ±100 for the full control effect
Starred values were filed as active, the others as inactive; i = inactive; ? = inconclusive; . = no result given; + = active, no number; [ ] = another dose, or the depositor's remark. This excerpt belongs to a sample that is enriched for hits.

SMILES	LASV entry inh	CHX counter	AMA1-RON2 inh	Shiga toxin inh	Marburg entry inh
Cc1ccc(NC(=O)NCC2CC2(Cl)Cl)cc1 (centres undefined)	?	31*	-3%	125*	3%[46.1 µM]
CCn1c(SCC(=O)NC2=NCCS2)nnc1C(C)NC(=O)c1ccccc1Br (centres undefined)	10%[46.1 µM]	-5	-5%	29	3%[46.1 µM]
COc1ccc(CNC(=O)Nc2ccccc2)cc1	.	45*	15%	65*	.
O=c1cnnc(N/N=C/c2ccccn2)[nH]1	.	-2	-4%	-18	.
COc1ccc(OC)c(NC(=O)COC(=O)[C@H](Cc2ccccc2)NC(=O)c2ccco2)c1	.	.	7%	.	.
COc1ccc(NC(=O)CSc2nnc(N)s2)cc1S(=O)(=O)N1CCCCC1	.	.	-6%	.	.
CN(c1cc2c(c3c1ccn3C)C1CCC2O1)C(C)(C)C (centres undefined)	3.5µM*	.	.	.	.
Cc1cc(=O)n2c(C(=O)Nc3ccc(C(=O)OC(C)C)cc3)c(C(=O)Nc3ccccc3)sc2n1	23µM*	0	7%	-3	?
O=S(=O)(NCC1CCCO1)c1ccc(Cl)nc1 (centres undefined)	25%[46.1 µM]	-3	-8%	-5	0%[46.1 µM]
Cc1ccc([N+](=O)[O-])cc1S(=O)(=O)Nc1cccc(S(=O)(=O)Nc2ccccc2C(=O)O)c1	4%	.	10%	.	-3%
CCOC(=O)c1c(-c2ccc(OC)cc2)oc2ccc(O)cc12	-28%	-2	9%	6	?
CN(C)c1ccc(Nc2nc(-c3cccnc3)cs2)cc1	?	52*	?	59*	?
Cc1cc(C)c(OCC(=O)NCC(C)(C)N2CCOCC2)c(C)c1	?	.	33%	.	-23%[46.1 µM]
COc1ccccc1C(=O)Nc1ccc2[nH]ncc2c1	5%[46.1 µM]	16*	-8%	24	2%[46.1 µM]
COc1ccccc1C(=O)Nc1ccc2c(c1)nc(CCNC(=O)c1ccccc1)n2C	?	22	12%	21	?
CCCCCCN1C[C@@H](n2cc(C3CC3)nn2)[C@H](O)C[C@H]1c1ccccc1	-5%[46.1 µM]	.	.	.	.
COc1cccc(/C=N/NC(=O)c2ccc(-c3ccccc3)cc2)c1O	5.6µM*	4	57%	2	3.2µM*
CN(C)c1ccc(-c2nn3c(C4CCCCC4)nnc3s2)cc1	-29%	-2	5%	8	-1%
COc1cc(Cl)c(C)cc1NC(=O)CCN1C(=O)NC(C)(C)C1=O	-1%	.	9%	.	16%[46.1 µM]
COC(C/C=C/C(=O)[C@H](C)OCc1ccccc1)OC	.	.	-1%	.	.
CCOC(=O)c1cc(-c2cccs2)[nH]n1	18%	22*	6%	60*	-1%[46.1 µM]
C/C(=N\NC(=O)c1c(C)nc2ccccn12)c1ccc(N2CCOCC2)cc1	18%[46.1 µM]	28*	14%	42	-5%[46.1 µM]
O=S(=O)(c1ccc(Br)cc1F)N1CCCCC1CCO (centres undefined)	.	.	9%	.	.
COc1ccc(C2(C)C(C#N)C(=O)NC(=O)C2C#N)cc1 (centres undefined)	0%[46.1 µM]	.	30%	.	?
Cc1ccc(N=C2NC(=O)/C(=C/c3cccn3C)S2)c(C)c1	?	6	?	21	?
SMILES	LASV entry inh	CHX counter	AMA1-RON2 inh	Shiga toxin inh	Marburg entry inh
CN(C)/C=C/C(=O)c1ccc(F)cc1	7%	21*	-6%	99	4%
O=c1c2ccccc2c(-c2ccccc2)nn1Cc1c(Cl)cccc1Cl	-13%	-2	-3%	-6	-18%
CC(=O)NN1C(=O)c2ccccc2NC1c1ccco1 (centres undefined)	.	11	27%	17	.
Cc1cccc(NC(=O)C(NS(=O)(=O)c2cccc3nsnc23)c2ccccc2)c1C (centres undefined)	-5%[46.1 µM]	.	.	.	?
Cc1ccc(CN(C(=O)Cn2nnc3ccccc32)C(C(=O)NCc2ccco2)c2ccc(C)o2)cc1 (centres undefined)	-26%	16*	8%	42*	3%
Cc1ccccc1C(=O)O/N=C(\c1ccccc1)c1ccccn1	7%	8	-9%[2.32 µM]	-4	?
Cc1ccccc1N=Nc1c(C)[nH]n(C(N)=S)c1=O	18%	20*	70%	67*	-1%
CC(=O)Nc1ccc(/C=C/c2ccc3cccc([N+](=O)[O-])c3n2)cc1	.	23*	-14%	75*	.
Cc1ccccc1Cn1ccc(NC(=O)c2cc3ncc(Br)cn3n2)n1	.	-1	3%	-6	.
COc1ccc(C(=O)NCCc2ccccc2)cc1[N+](=O)[O-]	?	32*	4%	50*	1%
N#C/C(=C\C=C\c1ccccc1)C(=O)Nc1ccccc1	-1%	15*	5%	13	-20%
CC1CCc2[nH]c3ccc(C(=O)Nc4ccc(C(=O)N(C)C)cc4)cc3c2C1 (centres undefined)	-17%	7	-3%	-16	?
CO/N=C/CC(=O)c1ccc(-c2ccccc2)cc1	-17%[46.1 µM]	18*	11%	70	-6%[46.1 µM]
CNCCCOc1ccc2c(c1)CCC2	-1%[46.1 µM]	21*	-17%	76	?
CCC(=O)Nc1cc(C(=O)OCC(=O)c2ccccc2)ccc1C	10%	53*	-14%	+	-15%
O=C1NC(Cc2c[nH]c3ccccc23)C(=O)N1Cc1ccc(CN2C(=O)NC(Cc3c[nH]c4ccccc34)C2=O)cc1 (centres undefined)	.	1	2%	-8	.
CCc1ccc(C2=NN(C(=O)OC)C(O)(C(F)(F)F)C2)cc1 (centres undefined)	?	37*	7%	62*	?
CN1/C(=C/C(=O)C2CCC2)Sc2ccccc21	0%	57*	2%	139*	-10%
Cc1ccc(OCCn2c(=O)sc3ccccc32)cc1	1%	45*	36%	61*	?
O=C(Nc1ccccc1)c1cnc2n(c1=O)CCS2	-1%	15	10%	47	1%
CCCCC(=O)NC(=S)Nc1ccc(NC(=O)C(C)C)c(OC)c1	-5%	7	11%	-16	3%
COc1cccc(C(=O)Nc2ccncc2)c1OC	.	1	0%	.	.
OC(CNCCc1ccccc1)COc1ccc(OCC(O)CNCCc2ccccc2)cc1 (centres undefined)	?	-2	-21%	-11	3.2µM*
NS(=O)(=O)c1ccc2nc(-c3ccccc3)c(-c3ccccc3)nc2c1	-14%	-2	10%	2	-26%[46.1 µM]
O=C(NCC(c1ccco1)N1CCCC1)c1cc2ccccc2s1 (centres undefined)	.	.	-1%	.	.
SMILES	LASV entry inh	CHX counter	AMA1-RON2 inh	Shiga toxin inh	Marburg entry inh
Cc1cc(C(=O)NCCN2CCN(c3cccc(Cl)c3)CC2)n(-c2ccccc2)n1	7.3µM*	-3	-7%	-13	7.3µM*
Cc1ccc(C2CC(=O)Oc3cc(C)c(Br)c(C)c32)cc1 (centres undefined)	.	6	-1%	i	.
O=C(Nc1ccc2c(c1)OCCO2)c1cccc(S(=O)(=O)N2CCCCC2)c1	-37%[14.3 µM]	20*	0%	84*	9%
c1nnc(-c2ccc3c(c2)OCO3)o1	5%	8	-13%	21	0%[46.1 µM]
Cc1c2ccccc2nc2c(F)c(NCCO)c(F)c(F)c12	?	5	?	24	16%
COc1cccc2cc(C(=O)NCc3ccc(C)cc3)c(=O)oc12	-1%[46.1 µM]	11	5%	2	-8%[46.1 µM]
CCOC(=O)c1[nH]c(C)c(CCC(=O)NCc2ccc(N(C)C)cc2)c1C	1%[46.1 µM]	.	.	.	.

High-throughput results: PubChem BioAssay, National Center for Advancing Translational Sciences (NCATS)
